Assay [1] is described as follows: Primary qHTS for inhibitors of nuclear receptor binding SET domain protein 2 (NSD2) in an isogenic RCH-ACV NSD2 p.E1099K mutant (9B) (AID 1645876). Further: nearly all actives have a fitted effect of over 70% in size. Further: potency means the concentration at half of the fitted maximal effect.
Assay [2] is described as follows: Primary qHTS for inhibitors of nuclear receptor binding SET domain protein 2 (NSD2) in an RCH-ACV wild type WT cells (2C) (AID 1645877). Further: nearly all actives have a fitted effect of over 70% in size. Further: potency means the concentration at half of the fitted maximal effect. A general note: qHTS replaces the single test concentration by a dilution series.
Assay [3] has as its target Catechol O-methyltransferase (Homo sapiens) (UniProt P21964). As to the kind of experiment: Confirmatory Screen for Target Class Profiling of Small Molecule Inhibitors of Methyltransferases (AID 1745852; calls by dose curve; on activity change, negative = inhibition: on the % scale 0 is the no-effect control and ±100 the full control effect). The settings on record: MTase-Glo luminescence, SAH detection, recombinant enzyme; measured here: COMT max response; stronger effect = lower value.
For assay [4], the target named is Guanidinoacetate N-methyltransferase (Homo sapiens) (UniProt Q14353). The assay is described as above. The note with it: MTase-Glo luminescence, SAH detection, recombinant enzyme; activity change, negative = inhibition: at 57.3 µM (top of the series).
For assay [5], the target named is Rap guanine nucleotide exchange factor 3 (Homo sapiens) (UniProt O95398). As to the kind of experiment: Confirmatory qHTS for antagonist of cAMP-regulated guanine nucleotide exchange factor 3 (EPAC1) (AID 1645880). Further: nearly all actives have a fitted effect of over 55% in size. Further: potency means the concentration at half of the fitted maximal effect. The method, boiled down: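 Released BODIPY-GDP fluoresces less than Rap1-bound BODIPY-GDP; the signal is followed at 480/540 nm at 5-min intervals over 30 min, after 5 min at room temperature. Reactions contain 100 nM EPAC1, 250 nM RAP1B-BODIPY-GDP and 50 uM GDP; results are normalized to ATA and DMSO.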

The target is the same in assay [6]. As to the kind of experiment: Confirmatory qHTS for agonist of cAMP-regulated guanine nucleotide exchange factor 3 (EPAC1) (AID 1645881).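 Further: EPAC1 catalysed release of BODIPY-GDP from Rap1B seen as fluorescence loss; 100% = effect of cAMP agonist control; nearly all actives have a fitted effect of over 75% in size.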
Assay [7] has as its target Rap guanine nucleotide exchange factor 4 (Homo sapiens) (UniProt Q8WZA2). Put plainly: Confirmatory qHTS for agonist of cAMP-regulated guanine nucleotide exchange factor 4 (EPAC2) (AID 1645884). Further: on the % scale 0 is the no-effect control and ±100 the full control effect; nearly all actives have a fitted effect of over 65% in size.
The target is the same in assay [8]. Put plainly: Confirmatory qHTS for antagonist of cAMP-regulated guanine nucleotide exchange factor 4 (EPAC2) (AID 1645885). Further: nearly all actives have a fitted effect of over 25% in size. Further: potency means the concentration at half of the fitted maximal effect. On activity change, negative = inhibition: on the % scale 0 is the no-effect control and ±100 the full control effect.
Assay [9] has as its target Rap guanine nucleotide exchange factor 3 (Homo sapiens) (UniProt O95398). As to the kind of experiment: Counterscreen qHTS for antagonist of cAMP-regulated guanine nucleotide exchange factor 3 (EPAC1) (AID 1645888). Further: % of control where 0% means no effect. The text has this: Assay Provider (PI): Xiaodong Cheng Ph.D. The University of Texas Medical Branch, […], TX MLPCN Grant: NS066510 In multi-cellular eukaryotic organisms, the effects of cAMP are transduced by two ubiquitously-expressed intracellular cAMP receptors, the classic protein kinase A/cAMP-dependent protein kinase (PKA/cAPK) and the more recently discovered exchange protein directly activated by cAMP/cAMP-regulated guanine nucleotide exchange factor (EPAC/cAMP-GEF). Both PKA and EPAC are ubiquitously expressed in all tissues, and an increase in intracellular cAMP levels will lead to the activation of both PKA and EPAC. […] This qHTS will be used to screen the Molecular Libraries Small Molecule Repository (MLSMR) as a concentration-titration series using the NCGC unique quantitative screening (qHTS) platform to find activators for EPAC1. […] Activators are identified by monitoring the change in fluorescence signal as the exchanged free BODIPY-GDP has a reduced fluorescence compared to Rap1-bound BODIPY-GDP. […]
EPAC1 Counterscreen PROTOCOL TABLE SEQUENCE No. (e.g., 1, 2, 3, etc.); […] […] Fluorescence. (Read 1), Ex/Em = 480 nm / 540 nm. […] Fluorescence. (Read 2), Ex/Em = 480 nm/ 540 nm. […] Fluorescence. (Read 3), Ex/Em = 480 nm / 540 nm. […] Fluorescence. (Read 4), Ex/Em = 480 nm / 540 nm. […]
On the technique in general: Counterscreens check selectivity or assay interference.

Molecules are shown by their SMILES. Where “and” joins values, the source holds several entries; their conditions need not be identical. Equal values may be shown once. Inconclusive results are not listed. Calls of active or inactive are those of the source. Unless noted, the call rests on the fitted dose curve; in most records, active means well fitted curve in the direction sought with a large enough effect; inconclusive means small, poorly fitted or top-dose-only effect, or another doubt; inactive means no such curve, though single readings can be large; an effect the other way counts as inactive or inconclusive.

Sequence of Rap guanine nucleotide exchange factor 4 (Homo sapiens) (Q8WZA2 whole entry, looked up): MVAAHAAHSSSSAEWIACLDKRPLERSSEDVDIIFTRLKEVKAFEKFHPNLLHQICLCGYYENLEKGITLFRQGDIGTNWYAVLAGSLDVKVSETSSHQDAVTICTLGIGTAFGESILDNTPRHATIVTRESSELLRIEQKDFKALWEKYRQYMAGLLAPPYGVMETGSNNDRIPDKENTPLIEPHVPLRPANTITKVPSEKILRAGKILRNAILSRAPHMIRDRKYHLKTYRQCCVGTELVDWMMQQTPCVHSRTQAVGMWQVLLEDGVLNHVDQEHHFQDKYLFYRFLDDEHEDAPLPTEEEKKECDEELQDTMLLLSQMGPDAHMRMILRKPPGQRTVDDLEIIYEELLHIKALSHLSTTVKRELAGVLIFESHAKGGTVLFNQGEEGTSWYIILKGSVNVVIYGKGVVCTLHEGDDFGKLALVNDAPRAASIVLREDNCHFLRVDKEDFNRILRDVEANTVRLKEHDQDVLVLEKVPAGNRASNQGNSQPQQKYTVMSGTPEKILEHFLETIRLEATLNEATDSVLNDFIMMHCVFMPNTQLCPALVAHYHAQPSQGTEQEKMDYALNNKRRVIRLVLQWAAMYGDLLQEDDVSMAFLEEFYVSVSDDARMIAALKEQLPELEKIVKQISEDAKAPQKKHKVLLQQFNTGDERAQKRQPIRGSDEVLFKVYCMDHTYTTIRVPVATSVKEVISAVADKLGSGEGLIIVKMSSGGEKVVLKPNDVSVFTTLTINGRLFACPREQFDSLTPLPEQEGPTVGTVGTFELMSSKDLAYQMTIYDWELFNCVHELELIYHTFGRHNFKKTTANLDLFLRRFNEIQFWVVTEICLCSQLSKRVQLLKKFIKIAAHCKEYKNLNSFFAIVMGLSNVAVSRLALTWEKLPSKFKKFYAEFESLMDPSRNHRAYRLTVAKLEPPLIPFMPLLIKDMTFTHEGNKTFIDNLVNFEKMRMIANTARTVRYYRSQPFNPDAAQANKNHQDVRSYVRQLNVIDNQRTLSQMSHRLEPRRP
Sequence of Catechol O-methyltransferase (Homo sapiens) (P21964 whole entry, looked up): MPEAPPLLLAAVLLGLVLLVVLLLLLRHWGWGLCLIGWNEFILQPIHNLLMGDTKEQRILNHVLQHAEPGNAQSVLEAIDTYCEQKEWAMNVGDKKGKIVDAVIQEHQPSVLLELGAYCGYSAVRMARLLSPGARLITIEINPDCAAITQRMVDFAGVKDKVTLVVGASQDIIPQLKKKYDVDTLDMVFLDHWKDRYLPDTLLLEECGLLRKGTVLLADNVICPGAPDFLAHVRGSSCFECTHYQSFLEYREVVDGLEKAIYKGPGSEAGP
Sequence of Rap guanine nucleotide exchange factor 3 (Homo sapiens) (O95398 whole entry, looked up): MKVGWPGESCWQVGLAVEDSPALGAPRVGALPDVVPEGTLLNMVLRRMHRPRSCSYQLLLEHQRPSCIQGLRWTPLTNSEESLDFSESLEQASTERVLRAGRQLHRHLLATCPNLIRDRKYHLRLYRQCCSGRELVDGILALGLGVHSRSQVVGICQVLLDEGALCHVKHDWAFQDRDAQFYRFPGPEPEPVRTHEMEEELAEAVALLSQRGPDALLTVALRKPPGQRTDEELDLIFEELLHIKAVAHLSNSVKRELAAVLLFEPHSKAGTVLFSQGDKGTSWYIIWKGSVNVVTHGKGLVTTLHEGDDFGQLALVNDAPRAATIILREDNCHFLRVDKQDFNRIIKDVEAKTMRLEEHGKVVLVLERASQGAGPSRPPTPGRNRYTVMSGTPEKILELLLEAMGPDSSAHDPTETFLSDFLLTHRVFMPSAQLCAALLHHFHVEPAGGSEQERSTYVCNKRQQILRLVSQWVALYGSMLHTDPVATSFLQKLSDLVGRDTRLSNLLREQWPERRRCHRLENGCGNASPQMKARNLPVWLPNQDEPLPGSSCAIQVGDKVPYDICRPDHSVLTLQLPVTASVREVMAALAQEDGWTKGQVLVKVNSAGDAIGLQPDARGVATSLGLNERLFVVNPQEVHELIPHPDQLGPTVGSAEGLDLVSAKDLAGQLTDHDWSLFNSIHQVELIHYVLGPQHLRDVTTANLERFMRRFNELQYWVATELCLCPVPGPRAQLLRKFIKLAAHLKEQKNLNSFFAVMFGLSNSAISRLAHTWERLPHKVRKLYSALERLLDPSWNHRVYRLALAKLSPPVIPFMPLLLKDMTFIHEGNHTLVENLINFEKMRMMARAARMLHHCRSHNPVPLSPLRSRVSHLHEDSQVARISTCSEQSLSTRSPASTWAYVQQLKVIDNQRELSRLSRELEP

As for `O=C(O)[C@H](CC(=O)N1C[C@H]2CCCC[C@H]2C1)Cc1ccccc1`, the Potency entry in assay [1] and in [2] was “inactive” in each case.
Turning to `COc1ccc(-c2cc(=S)ss2)cc1`, the Potency result in [1] and in [2] was “inactive” each time.
`COc1cccc2c1C(=O)c1c(O)c3c(c(O)c1C2=O)C[C@@](O)(C(=O)CO)C[C@@H]3O[C@H]1C[C@H](N)[C@H](O[C@@H]2CCCCO2)[C@H](C)O1`: the Potency was 0.0067 µM (active) in assay [1] and 0.0038 µM (active) in assay [2].
Regarding `CC(C)(C)c1nnc(NS(=O)(=O)c2ccc(N)cc2)s1`, the Potency entry in [1] and in assay [2] was “inactive” throughout.
`[O-][n+]1ccccc1SSc1cccc[n+]1[O-]`: the Potency in assay [1] was 0.082 µM (active); in assay [2], 0.103 µM (active).
For the molecule `CCCCCCCCCCCC(=O)[O][Sn]([CH2]CCC)([CH2]CCC)[O]C(=O)CCCCCCCCCCC`, the Potency entry in assay [1] and in [2] was “inactive” throughout.
As to `CC(=O)c1ccc(OCC(=O)N2CCCCC2)cc1`, the Potency entry in assay [1] and in assay [2] was “inactive” each time.
On to `CCCCCCCCCCCCCCCC(=O)OC(C)C`, for which the Potency entry in assay [1] and in assay [2] was “inactive” in each case.
For `CC[C@H]1OC(=O)[C@H](C)[C@@H](O[C@H]2C[C@@](C)(OC)[C@@H](O)[C@H](C)O2)[C@H](C)[C@@H](O[C@@H]2O[C@H](C)C[C@H](N(C)C)[C@H]2O)[C@](C)(O)C[C@@H](C)C(=O)[C@H](C)[C@@H](O)[C@]1(C)O`, the Potency entry in assay [1] and in assay [2] was “inactive” each time.
For the molecule `COC(=O)Nc1nc2ccc(C(=O)C3CC3)cc2[nH]1`, the Potency in [1] is 0.376 µM (active); in assay [2], 0.266 µM (active).
Consider `C#C[C@]1(O)CC[C@H]2[C@@H]3CCc4cc(O)ccc4[C@H]3CC[C@@]21C`, for which the Potency in assay [1] was 11.8 µM (active); in [2], 18.8 µM (active) and 10.5 µM (active).
With `N#C/C(=C\c1ccc(O)c(O)c1)C(=O)NCc1ccccc1`, the Potency was 9.2 µM (active) and 13.2 µM (active) in assay [1]; 9.2 µM (active) and 11.8 µM (active) in assay [2].
In the case of `CC(C(=O)O)c1ccc(C(=O)c2ccccc2)s1` (centres undefined), the Potency entry in assay [1] and in [2] was “inactive” each time.
In the case of `CC1(C)[C@@H](O[C@H]2O[C@H](C(=O)O)[C@@H](O)[C@H](O)[C@H]2O[C@@H]2O[C@H](C(=O)O)[C@@H](O)[C@H](O)[C@H]2O)CC[C@]2(C)[C@H]3C(=O)C=C4[C@@H]5C[C@@](C)(C(=O)O)CC[C@]5(C)CC[C@@]4(C)[C@]3(C)CC[C@@H]12`, the Potency entry in assay [1] and in assay [2] was “inactive” in each case.
`Cc1ccc2c(n1)Oc1ccc(C(C)C(=O)OCC(=O)N(C)C)cc1C2` (centres undefined): the Potency entry in [1] and in assay [2] was “inactive” throughout.
Regarding `C=CCCCCCCCCC(=O)O`, the Potency result in assay [1] and in [2] was “inactive” throughout.
Consider `Nc1ccc(C(=O)O)c(O)c1`, for which the Potency entry in [1] and in assay [2] was “inactive” each time.
As for `COc1ccnc2c1CCCCC2S(=O)c1nc2ccccc2[nH]1` (centres undefined), the Potency result in assay [1] and in assay [2] was “inactive” each time.
For the molecule `CCCCCCCCCCCCCCCCCC(=O)O`, the Potency result in assay [1] and in assay [2] was “inactive” each time.
As for `O=C(O)Cc1ccc2c(c1)C(=O)c1ccccc1CO2`, the Potency entry in assay [1] and in [2] was “inactive” throughout.
Turning to `O=C(OCc1ccccc1)c1ccccc1`, the Potency result in assay [1] and in [2] was “inactive” each time.
`Cc1ccc(O)c(-n2nc3ccccc3n2)c1`: the Potency result in assay [1] and in assay [2] was “inactive” each time.
Turning to `CCCCC1C(=O)N(c2ccccc2)N(c2ccc(O)cc2)C1=O` (centres undefined), the Potency in [1] and in assay [2] was 0.531 µM (active) in each case.
`COc1cc(CNC(=O)CCCC/C=C/C(C)C)ccc1O`: the Potency in assay [1] is 7.28 µM (active) and 4.68 µM (active); in [2], 7.28 µM (active) and 4.17 µM (active).
Take `C[C@H](O)[C@H](O)[C@H]1CNc2nc(N)[nH]c(=O)c2N1`: the Potency entry in assay [1] and in assay [2] was “inactive” each time.
For the molecule `CCN(CC)CCCCNc1ncc2cc(-c3c(Cl)cccc3Cl)c(NC(=O)NC(C)(C)C)nc2n1`, the figures for the Potency in assay [1] and in assay [2] were 1.45 µM (active) and 3.65 µM (active), respectively. The activity in [3] is -7.59% and -2.1%. Besides, the activity change, negative = inhibition in [4] is 0.993% and 9.36%.
For the molecule `Brc1c(Br)c(Br)c2n[nH]nc2c1Br`, the Potency result in assay [1], in assay [2], in assay [6] and in [7] was “inactive” in each case. For the same molecule, the values for the Potency in assay [5] and in assay [8] were 55.9 µM (active) and 15.6 µM (active), respectively.
In the case of `O=C1NC(=O)/C(=C/c2ccc(-c3ccc(F)cc3O)o2)S1`, the Potency in assay [1] is 14.8 µM (active); in [2] it was 10.5 µM (active); in [5], 55.9 µM (active); in [8], 9.87 µM (active). The Potency result in assay [6] and in assay [7] was “inactive” throughout.
With `Cc1c(Nc2ncccc2C(=O)O)cccc1C(F)(F)F`, the Potency result in assay [2] was “inactive”.
`Oc1cc(O)cc(/C=C/c2ccc(O)c(O)c2)c1`: the figures for the Potency in assay [1] and in assay [2] were 6.51 µM (active) and 7.31 µM (active), respectively. For the same molecule, the activity in assay [3] is 119%. Moreover, in [4], the activity change, negative = inhibition is -14.6%.
On to `COc1cc2c3cc1Oc1cc(ccc1O)C[C@@H]1c4c(cc(OC)c(O)c4Oc4ccc(cc4)C[C@@H]3N(C)CC2)CC[N+]1(C)C`, for which the Potency entry in assay [1] and in assay [2] was “inactive” each time.
On to `N#C/C(=C\c1ccc(O)c(O)c1)C(=O)NCCCc1ccccc1`, for which the values for the Potency in assay [1], in assay [2] and in assay [5] were 14.6 µM (active), 16.4 µM (active) and 15.7 µM (active), respectively. The Potency entry in assay [6] and in assay [7] was “inactive” each time.
Consider `Cn1cc(C2=C(c3ccc(Cl)cc3Cl)C(=O)NC2=O)c2ccccc21`, for which the Potency in assay [1] and in assay [2] was 6.51 µM (active) throughout. In addition, the Potency result in assay [5] and in assay [6] was “inactive” each time. In addition, in assay [8], the activity change, negative = inhibition was 2.07% [at 12.7 µM] (inactive). Besides, the outcome in assay [9] is “inactive”.
In the case of `CCNC(=O)[C@H]1O[C@@H](n2cnc3c(N)nc(NCCc4ccc(CCC(=O)O)cc4)nc32)[C@H](O)[C@@H]1O`, the Potency result in [1] and in [2] was “inactive” in each case.
In the case of `CCCCN(CC)c1nc(C)nc2c1c(C)cn2-c1c(C)cc(C)cc1C`, the Potency result in assay [2] is “inactive”.
For `O=C(O)Cc1ccc(-c2ccccc2)cc1`, the Potency entry in assay [2] is “inactive”.
Consider `O=Cc1ccc(O)c(O)c1O`, for which the Potency in assay [2] is 16.8 µM (active).

The values are drawn from PubChem BioAssay (NCATS).
